Assay results from PubChem BioAssay (NCATS).
Records with an inconclusive call do not appear. Calls of active or inactive are those of the source. Calls come from the whole dose curve; as a rule, active = well fitted inhibition curve with a large enough effect; inconclusive = small, poorly fitted or top-dose-only effect; inactive = flat fitted curve, though single readings scatter.

Legend:
Assay in all cases: qHTS profiling for inhibitors of Plasmodium falciparum proliferation (AID 504749); note: nearly all actives have a fitted effect of over 60% in size
Conditions in all cases: P. falciparum in erythrocytes, SYBR Green DNA, 72 h; series mostly up to 28.7 µM
ECU = test system: ECU
Method in brief: (§1)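 In a 72 h erythrocytic culture (37 C, humidified, 5% CO2) at 2.5% hematocrit and 0.3% starting parasitemia, compounds were tested; SYBR Green I in detergent lysis buffer stained parasite DNA overnight.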

FAB9 = test system: FAB9
Method in brief: as §1

GB4 = test system: GB4
Method in brief: as §1

HB3 = test system: HB3
Method in brief: as §1

ICS = test system: ICS
Method in brief: as §1

JCK = test system: JCK
Method in brief: as §1

N140 = test system: N140
Method in brief: as §1

P93_24 = test system: P93_24
Method in brief: as §1

P94_40 = test system: P94_40
Method in brief: as §1

PAD = test system: PAD
Method in brief: as §1

PC15 = test system: PC15
Method in brief: as §1

PC26 = test system: PC26
Method in brief: as §1

PC49 = test system: PC49
Method in brief: as §1

SC27B = test system: SC27B
Method in brief: as §1

TAB109 = test system: TAB109
Method in brief: as §1

TAB113 = test system: TAB113
Method in brief: as §1

TAB165 = test system: TAB165
Method in brief: as §1

W2 = test system: W2
Method in brief: as §1

Measured: Potency

O=C(O)CCCC/C=C(\c1ccccc1)c1cccnc1
inactive: all assays above

CC12CCC(C1)C(C)(C)C2=O (stereo not given)
inactive: all assays above

CC(/C=C/C=C(\C)C(=O)O[C@@H]1O[C@H](CO[C@@H]2O[C@H](CO)[C@@H](O)[C@H](O)[C@H]2O)[C@@H](O)[C@H](O)[C@H]1O)=C\C=C\C=C(C)\C=C\C=C(/C)C(=O)O[C@@H]1O[C@H](CO[C@@H]2O[C@H](CO)[C@@H](O)[C@H](O)[C@H]2O)[C@@H](O)[C@H](O)[C@H]1O
inactive: all assays above

CNC(=O)OCc1cccc(COC(=O)NC)n1
inactive: all assays above

CC(CNC(=O)c1cccnc1)NC(=O)c1cccnc1 (stereo not given)
inactive: all assays above

COc1cc(S(C)=O)ccc1-c1nc2ncccc2[nH]1 (stereo not given)
inactive: all assays above

OCCCNc1ccccc1
inactive: all assays above

FC(F)OC(Cl)C(F)(F)F (stereo not given)
inactive: all assays above

CNC(=O)C[C@@H](N)C(=O)N[C@@H](C(=O)N[C@@H]1C(=O)N2[C@@H]1SC(C)(C)[C@@H]2C(=O)O)c1ccc(O)cc1
inactive: all assays above

O=P(O)(O)OC[C@H](O)CO
inactive: all assays above

CN(C)C=Nc1c(I)cc(I)c(CCC(=O)O)c1I
inactive: all assays above

Cc1cc(=O)c(C(=O)N[C@@H](C(=O)N[C@@H]2C(=O)N3C(C(=O)O)=C(CSc4nnnn4C)CS[C@H]23)c2ccc(O)cc2)c[nH]1
inactive: all assays above

CO[C@H]1C[C@@H]2CC[C@@H](C)[C@@](O)(O2)C(=O)C(=O)N2CCCC[C@H]2C(=O)O[C@H]([C@H](C)C[C@@H]2CC[C@@H](OC(=O)C(C)(CO)CO)[C@H](OC)C2)CC(=O)[C@H](C)/C=C(\C)[C@@H](O)[C@@H](OC)C(=O)[C@H](C)C[C@H](C)/C=C/C=C/C=C/1C
inactive: all assays above

CN(CCO)CC(O)Cn1cnc2c1c(=O)n(C)c(=O)n2C (stereo not given) (tested in a mixture with another compound)
inactive: all assays above

CCOC(C)OCC
inactive: all assays above

OCl
inactive: all assays above

CCc1ncnc2cc(OC)c(OC)cc12
inactive: all assays above

CCCCCCCCCCCC(=O)OCC(O)CO (stereo not given)
inactive: all assays above

COC(=O)C(CN)c1c[nH]c2ccc(OC)cc12 (stereo not given)
inactive: all assays above

O=C(O)/C=C/c1ccccc1
inactive: all assays above

O=C(O)c1ccc(OCCn2ccnc2)cc1
inactive: all assays above

CC(CC=O)CCCC(C)(C)O (stereo not given)
inactive: all assays above

C[C@H](O)CN(C)C
inactive: all assays above

Nc1ncnc2c1ncn2[C@H]1CC[C@@H](CO)O1
inactive: all assays above

CC(C)CCC[C@@H](C)[C@H]1CC[C@H]2[C@@H]3CC=C4C[C@@H](O)CC[C@]4(C)[C@H]3CC[C@]12C
inactive: all assays above

O=C(O)[C@H]1C(=CCO)O[C@H]2CC(=O)N12
inactive: all assays above

CC(C)(COP(=O)(O)OP(=O)(O)OC[C@H]1O[C@@H](n2cnc3c(N)ncnc32)[C@H](O)[C@@H]1OP(=O)(O)O)C(O)C(=O)NCCC(=O)NCCS (stereo not given in full)
inactive: all assays above

FC(F)(F)C(F)(F)C(F)(F)C(F)(F)C(F)(F)C(F)(F)F
inactive: all assays above

Cc1ccc(S(=O)(=O)NCl)cc1
inactive: all assays above

O=S(=O)(O)CC(S)CS (stereo not given)
inactive: all assays above
